# Laboratory results reported in publication PMC4336329 (PLoS ONE, 2015).
# In all, about 310,000 compounds went through this assay and about 14,000 (4.5%) showed an effect of 50% or more. The effect is printed as a negative number. The full list was thinned out, with strong results kept by preference.
# Target: human ether-à-go-go-related gene (hERG) potassium channel (human, UniProt Q12809)
# Assay: primary screen, population patch clamp on CHO cells stably expressing hERG; higher = less effect of the substance
# 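Note: peak tail current of the secondary pulse compared with the same well before compound.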
# human ether-à-go-go-related gene (hERG) potassium channel, sequence (Q12809 whole entry, looked up): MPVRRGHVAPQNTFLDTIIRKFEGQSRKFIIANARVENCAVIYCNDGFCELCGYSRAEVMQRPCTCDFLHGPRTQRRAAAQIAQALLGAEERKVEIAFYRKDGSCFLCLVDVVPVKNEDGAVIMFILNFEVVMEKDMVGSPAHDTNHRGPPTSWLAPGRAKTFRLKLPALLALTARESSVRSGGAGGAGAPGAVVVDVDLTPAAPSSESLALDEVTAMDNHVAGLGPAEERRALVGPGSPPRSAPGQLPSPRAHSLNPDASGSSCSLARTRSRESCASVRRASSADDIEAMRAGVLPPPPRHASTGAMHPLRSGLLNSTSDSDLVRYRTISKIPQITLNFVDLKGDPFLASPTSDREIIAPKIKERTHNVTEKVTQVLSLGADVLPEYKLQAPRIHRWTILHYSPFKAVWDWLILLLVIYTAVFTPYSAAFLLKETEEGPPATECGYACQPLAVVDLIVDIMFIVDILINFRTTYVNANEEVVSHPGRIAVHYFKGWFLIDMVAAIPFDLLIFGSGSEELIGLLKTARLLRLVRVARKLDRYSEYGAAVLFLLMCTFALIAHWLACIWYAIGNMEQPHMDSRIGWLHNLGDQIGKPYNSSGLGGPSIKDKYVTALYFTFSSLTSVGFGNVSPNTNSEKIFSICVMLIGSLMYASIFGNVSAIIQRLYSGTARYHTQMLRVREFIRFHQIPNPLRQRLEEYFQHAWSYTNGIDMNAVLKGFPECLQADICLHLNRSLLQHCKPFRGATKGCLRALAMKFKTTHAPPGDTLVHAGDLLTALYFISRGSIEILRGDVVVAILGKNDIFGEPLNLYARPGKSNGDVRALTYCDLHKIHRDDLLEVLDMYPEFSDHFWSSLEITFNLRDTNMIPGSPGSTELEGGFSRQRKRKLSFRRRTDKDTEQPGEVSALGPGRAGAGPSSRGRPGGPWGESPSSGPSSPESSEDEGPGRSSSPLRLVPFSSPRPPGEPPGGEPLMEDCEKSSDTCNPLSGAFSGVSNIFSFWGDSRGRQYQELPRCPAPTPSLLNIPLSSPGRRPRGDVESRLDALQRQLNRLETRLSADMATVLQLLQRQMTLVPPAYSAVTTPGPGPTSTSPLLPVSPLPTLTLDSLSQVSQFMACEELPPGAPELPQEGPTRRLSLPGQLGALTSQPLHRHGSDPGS
row,Compound,"hERG current change (%, negative = inhibition) at 10uM [%]"
1,Cn1c(C(=O)NCc2ccccn2)cc2c(=O)n3ccccc3nc21,-1.42
2,O=C(COc1ccccc1[N+](=O)[O-])N(Cc1ccco1)C1CCS(=O)(=O)C1 (stereo not drawn),-6.3
3,CCc1ccc(Nc2nc(C)cc(C)n2)cc1.Cl,-1.21
4,COc1ccc(Cl)cc1NC(=O)CN1CCCCCC1,-8.36
5,COc1ccc(NC(=O)CSCc2ccc([N+](=O)[O-])cc2)cc1OC,-17.5
6,Cc1ccc(NC(=O)c2cc3ccccc3o2)cc1Cl,19.7
7,Cc1ccc(NCc2n[nH]c(=S)n2-c2ccccc2)cc1,15
8,COc1ccc(NC(=S)N(CCCN2CCOCC2)C(C)c2cc3ccccc3o2)cc1 (stereo not drawn),-78.4
9,Cc1nc2ccccc2c(=O)[nH]1,3.94
10,CCN(CC)S(=O)(=O)c1ccc(C(=O)NCc2cccs2)cc1,-20.7
11,CN1CCC(=O)N([C@H](CN=[N+]=[N-])Cc2ccccc2)CC1,17.9
12,Cc1nc2ccccc2c(=O)n1-c1ccc(F)cc1,-12.1
13,Br.C=CCn1c(=N)n(CC(=O)c2ccc(OC)cc2)c2ccccc21,-43.7
14,O=C(c1ccc2c3n(nc2c1)-c1ccccc1CO3)N1CCOCC1,-8.48
15,O=C(NC(=S)N1CCN(c2ccc([N+](=O)[O-])cc2)CC1)c1ccccc1Cl,-39.8
16,CCSc1nnc(-c2cccnc2)n1Cc1ccco1,-7.73
17,Cc1cccc(CN2CCOCCS2(=O)=O)c1,10.2
18,O=C(Cn1c(=O)[nH]c2ccccc2c1=O)N1CCN(c2cccc(Cl)c2)CC1,15.7
19,CCC1(C)Cc2nc3[nH]c(=S)n(-c4ccccc4C)c(=O)c3cc2CO1 (stereo not drawn),4.44
20,O=C1CC[C@@H](CN(Cc2ccccn2)Cc2nc(-c3ccc(C(F)(F)F)cc3)no2)N1,-62.7
21,COc1ccc(-c2nc(NC(=O)CSCCO)sc2C)cc1,-4.57
22,Cc1cccc(OCCn2c(NC(=O)c3ccco3)nc3ccccc32)c1,12.5
23,O=C(OCC#Cc1c(COC(=O)c2ccccc2)nnn1Cc1ccccc1)c1ccccc1,5.67

row,Compound,"hERG current change (%, negative = inhibition) at 10uM [%]"
1,O=C1N=C(N2CCN(c3ccccc3)CC2)S/C1=C\c1ccco1,-66.1
2,Cl.O=C(Nc1cc(F)cc(F)c1)c1ccc(NCCCN2CCCCCC2)c([N+](=O)[O-])c1,-72.1
3,O=C(c1cccnc1Nc1ccccc1F)N1CCOCC1,11.7
4,CCN(CC)C(=O)C1CCC(C)(C(=O)O)C1(C)C (stereo not drawn),3.91
5,C/C(=C1/SC(N2CCCC2)=NC1=O)c1ccc(Br)cc1,-76.7
6,Cn1c(N)c(N=Nc2ccc(S(N)(=O)=O)cc2)c(=O)n(C)c1=O,27.6
7,CC1(c2cccc(Br)c2)NC(=O)N(CC(=O)Nc2ccc3c(c2)OCO3)C1=O (stereo not drawn),-12.5
8,COc1ccc(C(C(=O)NC2CCCCC2)N(Cc2cccnc2)C(=O)c2snc(C(N)=O)c2N)cc1 (stereo not drawn),-11.8
9,Fc1ccc2c(c1)nnn2C1CCN(Cc2ccccc2)CC1,-61.4
10,CCOc1cc(/C=C/C(=O)N(CC)CC(=O)NCc2cccs2)cc(Cl)c1OC,-27.7
11,O=C(Nc1ccc(-c2n[nH]c(=S)o2)cc1)c1ccccc1,15.6
12,Cc1nc2ccccc2c2c1CC(C(C)(Cl)Br)O2 (stereo not drawn),-61.6
13,CC(=O)NCCc1nc2cc(NC(=O)COc3cccc(C)c3)ccc2n1C,6.53
14,COc1ccc(N2CCN(C(=O)c3ccc(S(=O)(=O)NCc4ccco4)cc3)CC2)cc1,-54.7
15,Cc1[nH][nH]c(=O)c1C(c1ccc(O)c([N+](=O)[O-])c1)c1c(C)[nH][nH]c1=O,18.8
16,CCc1c(C)sc(NC(=O)c2cc(-c3cc(OC)ccc3OC)on2)c1C#N,3.3
17,CCCN(CCC)S(=O)(=O)c1ccc(NC(=O)C2CCCO2)cc1 (stereo not drawn),-64.4
18,Cc1c(CC(=O)NCCCCCC(=O)O)c(=O)oc2cc3c(cc12)CCC(C)(C)O3,9.83
19,COC(=O)c1cccc(Nc2nc(-c3ccncc3)nc3ccccc23)c1,28.5
20,COC(=O)[C@@]1(Cc2ccc(F)cc2)[C@H]2c3cc(C(=O)N4CCCC4)n(Cc4ccc(C(F)(F)F)nc4)c3C[C@H]2CN1C(=O)c1ccccc1,-8.27
21,Cl.N=c1sccn1CC(=O)Nc1cccc(Oc2ccccc2)c1,-65.5
22,COc1ccc(S(=O)(=O)Cc2ccc(C(=O)N3CCc4ccccc4C3)o2)cc1,-59
23,COc1ccc2c(c1)c1c(n2C(C)=O)C(OC(C)=O)=NCC1,-8.94

row,Compound,"hERG current change (%, negative = inhibition) at 10uM [%]"
1,Cc1cccc(NC(=O)c2ccc(C)c(S(=O)(=O)N3CCCCC3)c2)n1,-36.7
2,O=C(c1ccco1)N1CCN(c2ncccn2)CC1,-18.2
3,O=C(Nc1cccc(-c2cccc(Cl)c2)c1)C1CCN(Cc2ccon2)CC1,-52.7
4,Cc1ccc(NC(=O)NNC(=O)c2cc3ccccc3cc2O)c(C)c1,27.4
5,COc1ccc(NC(=O)c2c(NC(=O)CCC(=O)O)sc(-c3ccccc3)c2C)cc1,5.27
6,Cc1cccc(C)c1-n1ncc(C(=O)NC2CCCC2)c1C1CCNCC1,18.9
7,COc1ccc(C(=O)N(C)C2CCCCC2)cc1S(=O)(=O)N1CCOCC1,-3.28
8,CCOC(=O)c1cnc(SCC(=O)Nc2ccc(NC(C)=O)c(OC)c2)nc1N,2.44
9,COCC(=O)N=Nc1c(O)[nH]c2ccccc12,-5.52
10,COc1ccc2nc3c(c(-c4ccccc4)c2c1)CCC3,-5.34
11,COc1ccc(Cl)cc1NC(=S)NC(=O)c1ccco1,-31.5
12,CCOc1ccc(CN2CCN(CC3=Cc4cccc(OC)c4OC3)CC2CCO)cc1 (stereo not drawn),-83.4
13,Cc1ccccc1C(=O)Oc1ccc2ccc(O)cc2c1,14.5
14,COC(=O)[C@]1(C)N[C@H](c2ccc(-c3ccc(F)cc3)cc2)[C@@H]2C(=O)N(C)C(=O)[C@@H]21.O=C(O)C(F)(F)F,-1.3
15,CCCc1nc2c(C)ccc(C)c2c(N)c1CC,-62.5
16,O=C(NC1CCN(Cc2ccccc2)CC1)c1cccc(S(=O)(=O)Nc2cc(C(F)(F)F)ccc2Cl)c1,-48.8
17,CC(=O)N1c2ccc(S(=O)(=O)N3CCCC(C(=O)NCc4ccc(Cl)cc4)C3)cc2CC1C (stereo not drawn),-2.85
18,CCOC(=O)c1cnc2c(C)cc(C)cc2c1Nc1ccc(S(=O)(=O)Nc2ncccn2)cc1,-0.317
19,CC(=O)NC1CC2CCC(C1)N2Cc1ccc(C)cc1 (stereo not drawn),-25.4
20,Cc1occc1-c1nnc(SCC(=O)Nc2ccccc2)n1C(C)c1ccccc1 (stereo not drawn),-37.6
21,COc1ccc(S(=O)(=O)N(CC(=O)N2CCOCC2)c2cc(Cl)ccc2OC)cc1OC,-16.6
22,COc1ccc(NC(=O)c2cncn2-c2ccccc2)cc1,13.7
23,O=C(Cc1cccc(F)c1)N1CCCC(CO)(Cc2ccc(F)cc2F)C1 (stereo not drawn),-9.84

row,Compound,"hERG current change (%, negative = inhibition) at 10uM [%]"
1,COc1cc(CN2CCC(CO)(CCOc3ccccc3)CC2)cc(OC)c1,-67.3
2,COc1ccc(C(=O)/C=C/Nc2ccccn2)cc1,2.01
3,Cn1c(=O)c2c(SCC(=O)N3CCOCC3)nc(-c3ccccc3F)nc2n(C)c1=O,-8.27
4,COCCCNc1ncnc2sc3c(c12)CCC(C)C3 (stereo not drawn),-24.5
5,CCn1c(/C=C\c2ccccc2C)nc2ccccc2c1=O,-19.1
6,O=C(c1cc(COc2ccc(F)cc2Cl)on1)N1CCCC(OCc2cccnc2)C1 (stereo not drawn),-53.5
7,CC(=O)NC1=C(NC2CCS(=O)(=O)C2)C(=O)c2ccccc2C1=O (stereo not drawn),18.4
8,CC(C)NC(=O)CN1CCN(Cc2nc(-c3cccs3)no2)CC1,19.9
9,COc1ccc2c(-c3ccccc3)cc(N3CCOCC3)nc2c1.O=C(O)C(=O)O,3.22
10,Cc1ccc(N(C(=O)c2snc(C(N)=O)c2N)C(C(=O)NCC2CCCO2)c2ccc(C)o2)c(C)c1 (stereo not drawn),-40.9
11,CC(C)CCNC(=O)c1cc(S(=O)(=O)N2CCc3ccccc32)cn1C,10.2
12,CCCCNC(=O)c1cccc(S(=O)(=O)N2CC3(C)CC2CC(C)(C)C3)c1 (stereo not drawn),-26.7
13,O=C(Nc1ccccc1)/C(=C/c1ccc(F)cc1)NC(=O)c1ccco1,-2.63
14,C#CCOCCOCCOCCNc1nc(N2CCN(C(=O)[C@H](CCC(=O)O)n3cc(C(N)[C@H](C)CC)nn3)CC2)nc(N2CCN(C(=O)[C@H](Cc3ccc(O)cc3)n3cc(C(N)[C@H](C)CC)nn3)CC2)n1.Cl (stereo partly drawn),7.62
15,Cc1ccc(S(=O)(=O)N(C)CC(=O)Nc2ccccc2)cc1,-20
16,Cc1ccc(SCCOCCN2CC(C)OC(C)C2)cc1.Cl (stereo not drawn),-12.4
17,O=C(CN1CCCCCC1)NCCN1C(=O)S/C(=C\c2ccccc2Cl)C1=O,-9.34
18,CN1CCN(C(=O)/C(=C\c2ccc3c(c2)OCO3)NC(=O)c2cccs2)CC1,-76.8
19,COc1ccc(C(=O)C2CCCN(C(=O)c3ccc(F)cc3)C2)cc1OC (stereo not drawn),-3.95
20,O=C1CCCN1CCCNC(=S)Nc1ccc(Cl)cc1Cl,-65.5
21,CCN(CC)CCc1nc(-c2ccccc2)no1.O=C(O)CC(O)(CC(=O)O)C(=O)O,-10.6
